# In the library only some 12% were active in any assay of this set; here they are far more common.
# L3MBTL1 block: inhibitors of human L3MBTL1; Q9Y468; 230,000 compounds, 0.66% hits; AID 485360; Potency, µM (doses to about 57.1 µM), for the others: top-dose activity, negative = inhibition, actives largely listed as inhibitors; AlphaScreen L3MBTL1–H3K9me1 peptide binding; further: on the % scale 0 is the no-effect control and ±100 the full control effect; nearly all actives have a fitted effect of over 60% in size
#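 Read-out is AlphaScreen signal from streptavidin donor and nickel chelate acceptor beads (10 ug/mL final each) bridging L3MBTL1 (50 nM) and biotinylated K9-monomethylated H3(1-15) peptide (75 nM), after 30 min compound exposure at room temperature.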
# BAZ2B block: BAZ2B (human) inhibition; Q9UIF8; AlphaScreen BAZ2B-H3K14Ac peptide displacement; Potency, µM (doses to about 114 µM), for inactives: at the top dose activity change, negative = inhibition, hits mostly inhibitors; 360,000 compounds, 4.4% hits; AID 504333; further: on the % scale 0 is the no-effect control and ±100 the full control effect; nearly all actives have a fitted effect of over 60% in size
#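 Complex of BAZ2B and biotin-H3K14Ac (50 nM apiece) forms over 30 min at RT, then faces library compounds up to 110 uM for another 30 min; AlphaScreen beads added, 20 min dark incubation, luminescence read.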
# JMJD2A Tudor inh: inhibitors of human JMJD2A Tudor domain | O75164 | AlphaScreen JMJD2A-Tudor / H3K4me3 peptide binding | Potency, µM (top dose mostly 114 µM), for inactives: top-dose activity change, negative = inhibition, usual class: inhibitors | 390,000 compounds, 4.4% hits; further: on the % scale 0 is the no-effect control and ±100 the full control effect; nearly all actives have a fitted effect of over 50% in size
# G9a inh: G9a (human) methyltransferase inhibition; Q96KQ7; AID 504332; Potency, µM (top dose mostly 102 µM), inactives show top-dose activity, negative = inhibition, most hits filed as inhibitors; 350,000 compounds, 8.8% hits; G9a H3K9 monomethylation, AlphaScreen, 2 h; further: on the % scale 0 is the no-effect control and ±100 the full control effect; nearly all actives have a fitted effect of over 75% in size
# Target sequence (Q96KQ7 913-1193 limits assumed): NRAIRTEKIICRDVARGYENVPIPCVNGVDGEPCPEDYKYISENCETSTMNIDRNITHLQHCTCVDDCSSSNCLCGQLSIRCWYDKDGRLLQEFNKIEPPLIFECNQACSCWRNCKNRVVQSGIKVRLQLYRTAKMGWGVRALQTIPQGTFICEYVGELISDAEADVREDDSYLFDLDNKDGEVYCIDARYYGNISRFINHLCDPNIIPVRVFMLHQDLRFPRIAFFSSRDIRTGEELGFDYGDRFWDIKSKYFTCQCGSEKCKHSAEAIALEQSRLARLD
#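 Quantitative HTS format: methyltransferase activity on a biotin-tagged H3K9 peptide is measured by AlphaScreen, using a rabbit anti-monomethyl-H3K9 antibody with streptavidin donor and anti-IgG acceptor beads. Final levels are 20 nM enzyme, 500 nM peptide, 20 uM SAM; 2 h RT.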
# Sfp PPTase inh: blocks B. subtilis Sfp PPTase activity | Potency, µM, for the others: largest response in the series, negative = inhibition, usual class: inhibitors | AID 1490 | 310,000 compounds, 3.5% hits | Q9F4F7 | Biochemical Sfp PPTase activity, qHTS;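 further: the enzyme is Sfp with the accession as filed and its product quenches rhodamine fluorescence; 0% = enzyme reaction without inhibitor and -100% = no enzyme wells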
#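 Fluorescence-quenching assay with 15 nM Sfp, 5 uM rhodamine-CoA and 12.5 uM BHQ-2-labelled ybbR peptide in pH 7.6 Hepes/MgCl2 buffer. Enzyme was pre-incubated with compound for 15 min at room temperature. Rate was taken from the 30-min fluorescence change (525/598 nm).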
# HP1b binding inh: HP1-beta chromodomain-methylated histone interaction inhibition; P83916; AlphaScreen HP1-beta / biotin-H3K9me3 peptide binding; Potency, µM (titrated, usually from 114 µM), for the others: at the highest dose activity change, negative = inhibition, hits mostly inhibitors; 390,000 compounds, 0.56% hits; AID 540317; further: nearly all actives have a fitted effect of over 70% in size
# Target sequence (P83916 whole entry, looked up): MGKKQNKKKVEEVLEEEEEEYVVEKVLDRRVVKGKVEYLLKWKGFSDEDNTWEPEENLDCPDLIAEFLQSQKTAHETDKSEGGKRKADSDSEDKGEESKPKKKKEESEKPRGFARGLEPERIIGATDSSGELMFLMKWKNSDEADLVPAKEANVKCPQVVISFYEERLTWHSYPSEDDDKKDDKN
#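 AlphaScreen: HP1-beta (50 nM) preformed 30 min with biotin-H3(1-18)K9me3 peptide (50 nM) in PBS pH 7.4, 0.01% Tween-20. Compound added for 30 min at RT, then streptavidin donor/nickel chelate acceptor beads (10 ug/mL) for 30 min.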
# * marks the source's active call; other numbers are inactive results; u = inconclusive; x = no result shown; ! = a repeat was not active; [ ] = another dose, or the depositor's remark. The call rests on the fitted dose curve; in most records, active means well fitted curve in the direction sought with a large enough effect; inconclusive means small, poorly fitted or top-dose-only effect, or another doubt; inactive means no such curve, though single readings can be large; an effect the other way counts as inactive or inconclusive. Potency means the concentration at half of the fitted maximal effect.
SMILES,L3MBTL1 block,BAZ2B block,JMJD2A Tudor inh,G9a inh,Sfp PPTase inh,HP1b binding inh
COc1ccc(C(CNC(=O)COc2ccc(Cl)c(C)c2)N2CCOCC2)cc1 (stereo unspecified),x,-12.4%,-18.9%,-23.7%[59 µM],x,33.5%
CC1CCC(NC(=O)c2cc(S(=O)(=O)N3CCCCC3)ccc2N2CCOCC2)CC1 (stereo unspecified),-4.4%,0.6%,-9.9%,u,x,27.5%
CCNc1oc(-c2ccccc2F)nc1S(=O)(=O)c1ccccc1,x,-21.2%,-8.9%,44.7µM*,-8.5%,16.4%
O=C(CC1CCCCC1)NCCOc1ccccc1,6.9%,-1.8%,50.1µM*,8.5%[59 µM],3.6%,16.6%
CN(Cc1ccco1)C(=O)CCc1nc2sc3c(c2c(=O)[nH]1)CCCC3,x,u,u,79.4µM*,-16.3%,-2.0%
CCOC(=O)/C=C1\SCC(=O)N1CC(=O)NC(C)C,x,7.2%,-6.2%,3.55µM*,20.1%,8.8%
Cc1ccc(S(=O)(=O)c2nc(-c3ccccc3F)oc2NCc2ccccc2)cc1,x,u,-17.0%,u,x,5.1%
O=C(O)COc1ccc(C(=O)c2ccccc2)cc1,x,1.9%,7.1%,-30.6%,28.2%,30.9%
CN(c1ccccc1)S(=O)(=O)c1cccc(C(=O)Nc2ccc(N3CCOCC3)cc2)c1,-7.2%,u,u,56.2µM*,x,-29.5%
Nc1cccc2c(=O)[nH]ccc12,x,x,x,x,-21.1%,x
CNc1oc(C)nc1S(=O)(=O)c1ccc(C)cc1,1.8%,-1.5%,u,1.9%[0.0925 µM],44.7µM*,u
CNC(=O)c1cccc(-n2c(C)nc3cccnc32)c1C,x,-0.3%,7.2%,3.5%[59 µM],x,40.4%
CCc1ccccc1NC(=O)C1CCCN(S(=O)(=O)c2ccc3[nH]c(=O)ccc3c2)C1 (stereo unspecified),x,u,-20.5%,-33.0%[59 µM],x,16.5%
Cc1cc(C(=O)Nc2nc3ccc(Cl)cc3s2)nn1C,1.9%,-2.1%,25.1µM*,-40.7%,9.2%,16.4%
CC1(C)C(=O)NC2=C1C(=O)C(=O)c1ccccc12,x,x,x,x,50.1µM*!,x
CC1CCCCN1CC(=O)Nc1ccc2c(c1)OC(F)(F)O2 (stereo unspecified),12.1%,-2.5%,1.4%,-1.3%,19.4%,26.5%
COc1ccc(/C=C/C(=O)Oc2cccc(/C=N/NC(=O)COc3c(C)cccc3C)c2)cc1,-1.9%,100µM*,2.5%,-80.4%[12.7 µM],u,19.7%
CC1CCCCN1C(=O)COC(=O)c1ccc(S(C)(=O)=O)c([N+](=O)[O-])c1 (stereo unspecified),x,x,u,x,x,50.4%
O=C(NCc1ccc2c(c1)OCO2)c1nc(S(=O)(=O)Cc2ccccc2F)ncc1Cl,x,-36.1%,6.2%,17.8µM*,25.1µM*,36.8%
COc1ccc(-c2cc(-c3ccco3)[nH]c(=O)c2C#N)cc1OC,u,56.2µM*,u,10µM*,22.4µM*,11.8%
CN(Cc1cccs1)c1ncnc2sccc12,3.9%,64.7%,-13.0%[57.1 µM],u,79.4µM*,48.5%
COC(=O)c1ccccc1OCCOCCOc1cccc2cccnc12,-17.6%,-31.6%,-30.5%[57.1 µM],5.2%[59 µM],-19.5%,u
CC(=O)Nc1cccc(C(=O)OCC(=O)NC(=O)C2CCCCC2)c1,x,x,-6.4%,x,x,61.3%
C/C(=N\Nc1ccccn1)c1ccc(N2CCOCC2)cc1,u,u,u,-42.7%,4.8%,1.5%
Cn1c2cc(B(O)O)sc2c2cnn(Cc3c(F)cccc3Cl)c(=O)c21,4.8%,-27.6%,x,2.0%[12.7 µM],x,x
SMILES,L3MBTL1 block,BAZ2B block,JMJD2A Tudor inh,G9a inh,Sfp PPTase inh,HP1b binding inh
CCN(C(=O)CSc1nc2ccccc2o1)c1c(N)n(Cc2ccccc2)c(=O)[nH]c1=O,-2.0%,9.5%,-11.0%,7.08µM*,x,10.6%
CCOC(=O)N1CCN(S(=O)(=O)c2ccc(C(=O)N(CCN(C)C)c3nc4ccc(Cl)cc4s3)cc2)CC1,x,-23.1%,-8.9%,u,-7.1%,12.2%
O=C(NCC1CCCO1)c1cccc(S(=O)(=O)N2CCOCC2)c1 (stereo unspecified),x,-11.7%,-11.0%,4.8%,18.5%,9.6%
COc1ccc(NC(=O)Cc2ccc(NC(=O)N3CCCCc4ccccc43)cc2)c(OC)c1,x,-34.7%,-32.7%,-9.3%[59 µM],x,13.7%
COc1cc(NC(=O)c2ccc3c(SCC(=O)O)c4c(nc3c2)CCC4)cc(OC)c1OC,x,89.1µM*,-16.9%,x,10.5%,30.1%
Nc1nc(NCc2ccccc2Cl)c2[nH]cnc2n1,x,x,-33.3%,x,x,3.3%
Cc1ccc(NC(=S)NCc2ccc3c(c2)OCO3)cc1,-3.6%,-5.0%,-22.3%,2.6%[59 µM],-9.1%,-9.0%
CC(=O)Nc1ccc(NC(=O)c2cccc3ccccc23)cc1,-5.1%,-13.7%,u,8.2%,29.0%,31.7%
Cc1ccc(CSc2ccc(-c3ccco3)nn2)cc1,-3.2%,-35.6%,-2.8%,17.8µM*,28.2µM*,35.7%
CC1=CC(C)(C)NC(=S)N1c1cccc2ccccc12,-4.3%,-3.1%,6.2%,-11.7%[59 µM],27.6%,30.3%
COc1ccc(N2CC(C(=O)Nc3ccccc3N3CCCC3)CC2=O)c(OC)c1 (stereo unspecified),-14.5%,2.8%,-19.6%,50.1µM*,x,15.4%
COC(=O)N1CC=CC1(C)C(=O)NCc1cc(F)cc(C(F)(F)F)c1 (stereo unspecified),4.3%,2.8%,-4.1%,10.3%,8.1%,43.9%
CCC(C)Sc1ccc([C@@H]2[C@@H]3C(=O)N(CC)C(=O)[C@@H]3[C@]3(C(=O)OC)CCCCN23)cc1 (stereo partly specified),38.6%,x,-6.9%,x,x,39.9%
CC(=O)N1CC=CC1(C)C(=O)NCc1cc(F)cc(C(F)(F)F)c1 (stereo unspecified),0.1%,-5.0%,0.0%,39.8µM*,-5.3%,55.8%
CCC1CO/C(=C(\C(Cl)=C(Cl)Cl)[N+](=O)[O-])N1 (stereo unspecified),x,1.9%,-15.8%[11.4 µM],79.4µM*,3.5%,u
COc1cc2sc3ccc(C#CC4(O)CCCCC4)cc3c(=O)c2cc1OC,x,x,2.9%,x,x,43.4%
CN(C(=O)Nc1ccc(Cl)c(Cl)c1)c1ccccc1C(=O)O,0.5%,-12.0%,5.2%,56.2µM*,-25.1%,6.5%
COCCCNC(=O)c1ccc(-n2c(-c3ccccc3)cc3c2CCCC3)cc1,x,-15.9%,-22.4%,-38.7%[59 µM],x,16.5%
O=C(COc1ccccc1F)Nc1nnc(-c2ccncc2)s1,x,-34.0%,20µM*,70.8µM*,-9.0%,21.2%
NNc1ccc(Cl)c(C(=O)O)c1,5.5%,-36.8%,-0.7%[11.4 µM],1.26µM*,-7.4%,38.9%
Nc1ccccc1S(=O)(=O)Nc1cccc2cccnc12,x,x,56.2µM*,x,3.1%,x
CC(Oc1ccc(O)cc1)(P(=O)(O)O)P(=O)(O)O,x,x,x,x,-7.7%,x
COc1ccc(OC)c(CNC(=O)Cn2ncc3c([nH]c4ccc(C)cc43)c2=O)c1,x,8.1%[57.1 µM],-11.7%,-7.2%[59 µM],x,1.5%

# Compound activity from PubChem.
